# Screening data: PubChem BioAssay, several laboratories
# In the library only some 5% were active in any assay of this set; here they are far more common.
# SENP8 block-1: inhibitors of human SENP8 protease; Q96LD8; inhibition, % at 20 µM; 360,000 compounds, 0.64% hits; recombinant SENP8, Nedd8 substrate fluorescence; in the data active = inhibition mostly above about 40%, no sharp cut-off; inactive = mostly below about 27%
# SENP8 block-2: inhibitors of human SENP8 protease | Q96LD8 | purified SENP8, Z-RLRGG-aminoluciferin cleavage, luminescence | inhibition, % at 10 µM | 330,000 compounds, 1.2% hits | AID 2540; in the data active = inhibition above about 50%
# SENP7 block: inhibitors of human SENP7 protease; recombinant SENP7, Z-RLRGG-aminoluciferin luminescence, 40 min; inhibition, % at 5 µM; 330,000 compounds, 1.5% hits; AID 434973;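 active = inhibition above about 50% at the single test dose, limit read from the data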;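 note: plate controls were DMSO with enzyme for no effect and no enzyme buffer wells for full effect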
# EBI2 antag: EBI2 (human) antagonism; P32249; EBI2 beta-arrestin recruitment, luminescence, 7a,25-OHC stimulated; inhibition, % at 5 µM; 360,000 compounds, 0.81% hits; in the data active = inhibition above about 38%;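 note: enzyme fragment complementation signal reports receptor beta-arrestin coupling in cells; 0% = agonist plus DMSO wells and 100% = wells without agonist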
# Target sequence (P32249 whole entry, looked up, the tested form may be a part): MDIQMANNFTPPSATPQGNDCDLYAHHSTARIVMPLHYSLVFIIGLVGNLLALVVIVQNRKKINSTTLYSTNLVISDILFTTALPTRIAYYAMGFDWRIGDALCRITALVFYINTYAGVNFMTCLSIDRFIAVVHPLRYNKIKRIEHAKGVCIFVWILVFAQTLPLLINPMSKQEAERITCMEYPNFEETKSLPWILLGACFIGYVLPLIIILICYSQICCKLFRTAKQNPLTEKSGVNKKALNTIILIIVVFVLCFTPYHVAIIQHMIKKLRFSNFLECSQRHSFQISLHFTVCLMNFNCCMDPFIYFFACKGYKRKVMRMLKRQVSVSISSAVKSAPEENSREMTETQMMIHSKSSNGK
# AHR activator: activates the human aryl hydrocarbon receptor; AHR-responsive luciferase reporter cells, luminescence; P35869; activation, % at 5 µM; 320,000 compounds, 2.5% hits; AID 2796; in the data active = activation above about 47%;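 note: 0% = vehicle wells and 100% = reference agonist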
# SENP6 inh: inhibitors of human SENP6 protease; AID 2599; 330,000 compounds, 1.8% hits; Recombinant SENP6 catalytic domain, aminoluciferin luminescence; inhibition, % at 10 µM; Q9GZR1;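 active = inhibition above about 50% at the single tested dose, limit read from the data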;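 note: plate controls were DMSO wells with enzyme for no effect and DMSO wells lacking enzyme for full effect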
# SENP8 confirm: human SENP8 inhibition, confirmed | Recombinant SENP8, Z-RLRGG-aminoluciferin luminescence, 60 min | inhibition, % at 12.5 µM | 6,200 compounds, 40% hits | shares compounds with SENP7 block;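 active = mean inhibition across replicates above about 50%, limit read from the data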
# SENP6 confirm: confirmation of human SENP6 protease inhibitors; inhibition, % at 12.5 µM; shares compounds with SENP7 block; recombinant SENP6, Z-RLRGG-aminoluciferin luminescence; 6,200 compounds, 58% hits
# SENP7 confirm: human SENP7 inhibition, confirmed | shares compounds with SENP7 block | recombinant SENP7, Z-RLRGG-aminoluciferin luminescence, 40 min | inhibition, % at 12.5 µM | 6,200 compounds, 69% hits
# Casp3 select: inhibits human caspase-3 in SENP selectivity test. purified caspase-3, Z-DEVD-aminoluciferin luminescence, 60 min. 6,200 compounds, 60% hits. shares compounds with SENP7 block. inhibition, % at 12.5 µM;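 active = mean inhibition above about 50%, limit read from the data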;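 note: plate controls were enzyme with DMSO for no effect and wells without caspase-3 for full effect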
# Target sequence (P42574 28-227 limits assumed): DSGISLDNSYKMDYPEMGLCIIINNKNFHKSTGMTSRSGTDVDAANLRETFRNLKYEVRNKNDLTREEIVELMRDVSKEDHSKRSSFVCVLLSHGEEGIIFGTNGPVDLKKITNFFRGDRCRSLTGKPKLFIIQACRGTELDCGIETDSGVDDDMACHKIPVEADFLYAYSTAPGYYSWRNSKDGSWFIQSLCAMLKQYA
# Luc interf: counter-screen for SENP inhibitors: luminescence interference | shares compounds with SENP7 block | Pre-incubated SENP8/Z-RLRGG-aminoluciferin, luciferase luminescence interference | inhibition, % at 12.5 µM | 6,200 compounds, 39% hits;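 active = mean inhibition above about 50% when retested at one dose, limit read from the data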;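 note: plate controls were DMSO wells with completed reaction for no effect and substrate without enzyme for full effect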
# Starred values were filed as active, the others as inactive; nt = not tested or not shown.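 Rule for the calls, unless noted: active = mean inhibition above about 50% in the one-dose retest (limit read from the data); inactive = the rest.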
SMILES,SENP8 block-1,SENP8 block-2,SENP7 block,EBI2 antag,AHR activator,SENP6 inh,SENP8 confirm,SENP6 confirm,SENP7 confirm,Casp3 select,Luc interf
O=C(Nc1ccccc1)c1ccc2c(c1)OCCO2,29,77*,85*,-7,-2,93*,-23,77*,97*,92*,84*
COc1ccc(NC(=O)c2cc([N+](=O)[O-])ccc2O)cc1,29,96*,100*,6,-7,100*,-25,101*,104*,100*,100*
Cc1ccccc1OCC(=O)N/N=C/c1cc2ccccc2nc1Cl,-63,-3,2,30,7,-9,nt,nt,nt,nt,nt
COc1ccc(-c2ccc3sc4ccccc4c(=O)c3c2)cn1,-392,15,101*,11,-2,95*,14,21,8,74*,14
O=C(CC(Nc1ccccc1Cl)C(=O)O)c1ccccc1 (configuration not stated),13,5,2,1,6,-14,nt,nt,nt,nt,nt
COc1ccccc1NC(=O)c1oc2ccccc2c1C,3,nt,nt,0,nt,nt,nt,nt,nt,nt,nt
O=C(N/N=C/c1ccc(Sc2ccccn2)o1)c1cc2ccccc2cc1O,-61,93*,64*,-8,4,94*,90*,97*,101*,92*,76*
COc1ccc(CC(=O)OCC(=O)Nc2cccc(C(C)=O)c2)cc1OC,6,1,-7,-1,nt,-12,nt,nt,nt,nt,nt
COc1cccc2oc3cc(C#CC4(O)CCCCC4)ccc3c(=O)c12,-355,84*,84*,0,0,81*,89*,89*,97*,72*,55*
Cc1c(C(=O)N/N=C/c2cccs2)nnn1-c1nonc1N,12,0,2,-10,-6,-5,nt,nt,nt,nt,nt
Cc1cc(C(=O)Nc2ccc3nc(C)sc3c2)c2ccccc2n1,13,-8,0,-2,12,0,nt,nt,nt,nt,nt
Cc1cc(-c2nc(-c3ccncc3)no2)ccc1[N+](=O)[O-],13,54*,61*,3,-5,60*,9,9,16,12,11
O=C(Nc1ccc(SC(F)(F)F)cc1)c1ccccn1,6,89*,93*,2,-3,93*,86*,94*,87*,61*,38
c1ccc(N2CC3CCc4ccccc4C3=N2)cc1 (configuration not stated),-384,35,59*,-3,57*,57*,37,51*,72*,42,29
CC(C)(C)c1ccc(CC(=O)N2CCC2(C)C(=O)Nc2cccc3c2CCCC3)cc1 (configuration not stated),10,nt,nt,11,nt,nt,nt,nt,nt,nt,nt
Cc1ccc2nc(C(C)(C)C)c(Cc3ccccc3C(F)(F)F)n2c1,-176,nt,nt,5,nt,nt,nt,nt,nt,nt,nt
CCOc1cc2c(cc1OCC)CN(CC(=O)Nc1ccccc1C(=O)NC1CC1)CC2,-17,-4,8,-10,1,-5,nt,nt,nt,nt,nt
COc1cc(NC(=O)Cn2ncc3c2-c2ccccc2OC3)cc(OC)c1OC,6,1,1,-4,8,-13,nt,nt,nt,nt,nt
COc1ccc(N/C=C/C(=O)c2ccccc2)cc1,-25,95*,96*,13,-1,94*,-21,93*,103*,97*,32
O=C(Nc1ccccc1Cl)c1cc2ccccc2o/c1=N\O,14,15,81*,-17,76*,56*,1,6,81*,56*,32
O=C(NN=c1c(=O)c2ccccc2c1=O)c1ccccc1,69*,71*,84*,1,7,76*,-16,71*,19,-3,3
COc1ccc(S(=O)(=O)N2CCCCCC2)cc1NC(=O)CCNC(=O)c1ccccc1Cl,12,nt,nt,-1,nt,nt,nt,nt,nt,nt,nt
CC1CCCC(NC(=O)COC(=O)c2ccc([N+](=O)[O-])s2)C1C (configuration not stated),34,63*,32,-8,1,65*,9,51*,4,-2,-11
Nc1ccc(-c2nc3ccccc3[nH]2)cc1,-414,48,65*,-4,17,70*,49,47,83*,82*,66*
Cc1ccc(Nc2n[nH]c(C)c2[N+](=O)[O-])cc1C,26,42,33,10,39,58*,23,42,84*,53*,3
SMILES,SENP8 block-1,SENP8 block-2,SENP7 block,EBI2 antag,AHR activator,SENP6 inh,SENP8 confirm,SENP6 confirm,SENP7 confirm,Casp3 select,Luc interf
Cc1ccc(C(=O)CSc2ccccn2)cc1,15,51*,51*,3,-3,69*,5,35,-11,76*,68*
Cc1ccc(-c2nc3cc(N)ccc3o2)c(C)c1,-482,69*,67*,-10,18,83*,58*,73*,92*,55*,28
O=C(c1ccccc1[N+](=O)[O-])n1cnc2ccccc21,13,4,-1,-13,41,3,nt,nt,nt,nt,nt
c1ccc(SCc2nc3ccccc3s2)nc1,-6,45,49,5,44,60*,64*,61*,86*,66*,57*
CC(OC(=O)c1ccco1)C(=O)Nc1ncc(Cl)cc1Cl (configuration not stated),-6,0,-2,4,-1,-7,nt,nt,nt,nt,nt
CSc1ncccc1C(=O)OCC(=O)NC1CCC(C)CC1 (configuration not stated),15,1,2,8,1,-7,nt,nt,nt,nt,nt
CSc1ccccc1NC(=O)Nc1cccc(Cl)c1,3,67*,80*,-6,22,83*,83*,80*,95*,53*,73*
O=C(Nc1ccccc1Cl)C(=O)c1cn(CC(=O)N2CCOCC2)c2ccccc12,-23,31,74*,7,73*,44,17,16,24,18,7
CC(/C=C/c1ccc(O)cc1)=N/O,2,81*,85*,5,6,91*,86*,84*,96*,93*,86*
COc1ccc(C(=O)CC(=O)c2ccccc2)cc1,-12,67*,74*,9,5,77*,70*,70*,92*,55*,59*
